The campaign covered roughly 5,500 compounds. About 2,000 (36%) were called active. Roughly 18% stayed inconclusive and do not appear here. No stated cut-off is given here; in the data, active means normalized growth mostly below about 0.91 (no sharp cut-off); inconclusive means no clear call, values can overlap the other calls; inactive means mostly above about 0.92. The list shows a part of the results.
Assay: chemical genetic growth profiling, strain panel (AID 1159580);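 further: tested at 20 µM; growth read once vehicle control cultures reached saturation at 30 °C; 1 = growth at the plate median or of vehicle wells; lower values mean less growth of the strain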
Conditions: growth OD

Measured: normalized growth

O=C1C=CC(=C(c2ccc(O)cc2)c2ccc(O)cc2)C=C1
inactive: S. cerevisiae deletion strains, locus YJR075W, strain HOC1, hits give low values 1.02 | S. cerevisiae deletion strains, locus YKL009W, strain mrt4, hits give low values 0.995 | S. cerevisiae deletion strains, locus YKL068W, hits give low values 0.997 | S. cerevisiae deletion strains, locus YKL085W, strain MDH1 (second series), hits give low values 0.994 | S. cerevisiae deletion strains, locus YKL085W, strain MDH1, hits give low values 0.994 | S. cerevisiae deletion strains, locus YKL160W, strain elf1, hits give low values 1.01 | S. cerevisiae deletion strains, locus YKL190W, strain CNB1, hits give low values 0.994 | S. cerevisiae deletion strains, locus YKR001C, strain vps1, hits give low values 0.986 | S. cerevisiae deletion strains, locus YKR026C, strain gcn3, hits give low values 0.975 | S. cerevisiae deletion strains, locus YKR091W, strain srl3, hits give low values 0.989 | S. cerevisiae deletion strains, locus YLL001W, strain dnm1, hits give low values 0.976 | S. cerevisiae deletion strains, locus YLL026W, hits give low values 0.996 | S. cerevisiae deletion strains, locus YLL041C, strain sdh2, hits give low values 0.991 | S. cerevisiae deletion strains, locus YLR027C, strain aat2, hits give low values 0.998 | S. cerevisiae deletion strains, locus YLR039C, strain RIC1, hits give low values 1.04 | S. cerevisiae deletion strains, locus YLR058C, strain SHM2, hits give low values 0.991 | S. cerevisiae deletion strains, locus YLR102C, strain apc9, hits give low values 0.994 | S. cerevisiae deletion strains, locus YLR113W, strain HOG1, hits give low values 1.03 | S. cerevisiae deletion strains, locus YLR221C, strain rsa3, hits give low values 0.983 | S. cerevisiae deletion strains, locus YLR258W, strain gsy2, hits give low values 1.01 | S. cerevisiae deletion strains, locus YLR262C, strain YPT6 (second series), hits give low values 0.972 | S. cerevisiae deletion strains, locus YLR262C, strain YPT6, hits give low values 1.02 | S. cerevisiae deletion strains, locus YLR268W, strain sec22, hits give low values 1.02 | S. cerevisiae deletion strains, locus YLR320W, strain mms22, hits give low values 0.972 | S. cerevisiae deletion strains, locus YLR330W, strain CHS5, hits give low values 0.995 | S. cerevisiae deletion strains, locus YLR342W, strain FKS1 (second series), hits give low values 0.972 | S. cerevisiae deletion strains, locus YLR342W, strain FKS1, hits give low values 0.991 | S. cerevisiae deletion strains, locus YLR357W, strain rsc2, hits give low values 0.999 | S. cerevisiae deletion strains, locus YLR370C, strain arc18, hits give low values 0.964 | S. cerevisiae deletion strains, locus YLR371W, strain rom2, hits give low values 0.985 | S. cerevisiae deletion strains, locus YLR384C, strain iki3, hits give low values 0.986 | S. cerevisiae deletion strains, locus YLR418C, strain cdc73, hits give low values 0.999 | S. cerevisiae deletion strains, locus YML016C, strain PPZ1, hits give low values 0.991 | S. cerevisiae deletion strains, locus YML032C, strain rad52, hits give low values 0.98 | S. cerevisiae deletion strains, locus YML120C, strain ndi1, hits give low values 1.01 | S. cerevisiae deletion strains, locus YML124C, strain tub3, hits give low values 0.983 | S. cerevisiae deletion strains, locus YMR058W, strain fet3, hits give low values 0.982 | S. cerevisiae deletion strains, locus YMR078C, strain ctf18, hits give low values 0.98 | S. cerevisiae deletion strains, locus YMR125W, strain sto1, hits give low values 0.974 | S. cerevisiae deletion strains, locus YMR129W, hits give low values 0.987 | S. cerevisiae deletion strains, locus YMR205C, strain PFK2, hits give low values 0.995 | S. cerevisiae deletion strains, locus YMR223W, strain ubp8, hits give low values 0.982 | S. cerevisiae deletion strains, locus YMR231W, strain pep5, hits give low values 0.98 | S. cerevisiae deletion strains, locus YMR263W, strain SAP30, hits give low values 1.02 | S. cerevisiae deletion strains, locus YMR307W, strain GAS1, hits give low values 0.945 | S. cerevisiae deletion strains, locus YNL067W, strain RPL9B, hits give low values 1.03 | S. cerevisiae deletion strains, locus YNL071W, strain lat1, hits give low values 0.971 | S. cerevisiae deletion strains, locus YNL128W, strain TEP1, hits give low values 1.02 | S. cerevisiae deletion strains, locus YNL153C, strain GIM3, hits give low values 1.01 | S. cerevisiae deletion strains, locus YNL183C, strain NPR1, hits give low values 0.986 | S. cerevisiae deletion strains, locus YNL209W, strain ssb2, hits give low values 0.985 | S. cerevisiae deletion strains, locus YNL233W, strain BNI4, hits give low values 0.999 | S. cerevisiae deletion strains, locus YNL248C, strain rpa49, hits give low values 0.966 | S. cerevisiae deletion strains, locus YNL250W, strain rad50, hits give low values 0.984 | S. cerevisiae deletion strains, locus YNL271C, strain bni1, hits give low values 0.992 | S. cerevisiae deletion strains, locus YNL298W, strain CLA4, hits give low values 0.981 | S. cerevisiae deletion strains, locus YNL307C, strain MCK1, hits give low values 0.98 | S. cerevisiae deletion strains, locus YNL322C, strain KRE1 (second series), hits give low values 0.951 | S. cerevisiae deletion strains, locus YNL322C, strain KRE1, hits give low values 1.01 | S. cerevisiae deletion strains, locus YNR049C, strain mso1, hits give low values 0.979 | S. cerevisiae deletion strains, locus YNR052C, strain pop2, hits give low values 0.966 | S. cerevisiae deletion strains, locus YOL006C, strain TOP1, hits give low values 1.02 | S. cerevisiae deletion strains, locus YOL012C, strain htz1 1.83 | S. cerevisiae deletion strains, locus YOL147C, strain pex11, hits give low values 0.985 | S. cerevisiae deletion strains, locus YOR001W, strain rrp6, hits give low values 0.96 | S. cerevisiae deletion strains, locus YOR061W, strain CKA2, hits give low values 1 | S. cerevisiae deletion strains, locus YOR069W, strain VPS5, hits give low values 1.02 | S. cerevisiae deletion strains, locus YOR070C, strain gyp1, hits give low values 1 | S. cerevisiae deletion strains, locus YOR080W, strain dia2, hits give low values 0.986 | S. cerevisiae deletion strains, locus YOR083W, strain WHI5, hits give low values 1.02 | S. cerevisiae deletion strains, locus YOR106W, strain vam3, hits give low values 0.984 | S. cerevisiae deletion strains, locus YOR136W, strain idh2, hits give low values 0.982 | S. cerevisiae deletion strains, locus YOR144C, strain elg1, hits give low values 0.985 | S. cerevisiae deletion strains, locus YOR184W, strain ser1, hits give low values 0.988 | S. cerevisiae deletion strains, locus YOR231W, strain MKK1, hits give low values 1.04 | S. cerevisiae deletion strains, locus YOR265W, strain rbl2, hits give low values 0.978 | S. cerevisiae deletion strains, locus YOR270C, strain vph1, hits give low values 0.926 | S. cerevisiae deletion strains, locus YOR290C, strain snf2, hits give low values 1.01 | S. cerevisiae deletion strains, locus YOR316C, strain cot1, hits give low values 0.984 | S. cerevisiae deletion strains, locus YPL051W, strain arl3, hits give low values 0.987 | S. cerevisiae deletion strains, locus YPL055C, strain LGE1, hits give low values 1.06 | S. cerevisiae deletion strains, locus YPL078C, strain atp4, hits give low values 0.973 | S. cerevisiae deletion strains, locus YPL106C, strain sse1, hits give low values 0.994 | S. cerevisiae deletion strains, locus YPL240C, strain hsp82, hits give low values 0.973 | S. cerevisiae deletion strains, locus YPL241C, strain CIN2, hits give low values 1.02 | S. cerevisiae deletion strains, locus YPL256C, strain CLN2, hits give low values 1.05 | S. cerevisiae deletion strains, locus YPR119W, strain clb2, hits give low values 0.979 | S. cerevisiae deletion strains, locus YPR141C, strain kar3, hits give low values 0.992 | S. cerevisiae deletion strains, locus YPR163C, strain tif3, hits give low values 0.989 | S. cerevisiae deletion strains, locus YPR167C, strain met16, hits give low values 0.991 | S. cerevisiae deletion strains, strain wtn01, hits give low values 0.991 | S. cerevisiae strains, strain wild type, hits give low values 0.994

From PubChem BioAssay AID1159580 (chemical genetic matrix, 2015)
